High-throughput results as filed in PubChem BioAssay.
Most compounds without a hit are left out; they make up all but 14% or so of the library.
LmPK inh = inhibitors of Leishmania mexicana pyruvate kinase; Potency, µM (series often up to 57.5 µM), without a hit: at the highest dose activity change, negative = inhibition, most hits filed as inhibitors; purified LmPK, Kinase-Glo ATP luminescence, 1 h; AID 1721; Q27686; 0.37% of 290,000 active; also: potency is read from the fitted curve at half-maximal effect; % is scaled to controls: 0 for no effect and ±100 for the full control effect
Target sequence (Q27686 whole entry, looked up): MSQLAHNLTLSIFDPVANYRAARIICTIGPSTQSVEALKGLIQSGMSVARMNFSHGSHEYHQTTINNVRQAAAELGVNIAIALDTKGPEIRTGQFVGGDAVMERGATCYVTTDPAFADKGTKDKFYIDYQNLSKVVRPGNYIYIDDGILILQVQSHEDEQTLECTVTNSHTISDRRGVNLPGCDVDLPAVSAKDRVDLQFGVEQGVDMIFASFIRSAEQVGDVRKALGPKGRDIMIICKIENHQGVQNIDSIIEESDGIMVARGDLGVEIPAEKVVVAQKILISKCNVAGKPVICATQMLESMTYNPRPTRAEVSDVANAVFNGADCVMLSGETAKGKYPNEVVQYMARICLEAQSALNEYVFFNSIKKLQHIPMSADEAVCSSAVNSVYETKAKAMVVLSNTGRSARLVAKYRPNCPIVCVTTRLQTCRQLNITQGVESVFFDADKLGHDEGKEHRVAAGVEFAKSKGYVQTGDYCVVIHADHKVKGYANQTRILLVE
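In 50 mM imidazole pH 7.2 with 7 mM MgCl2, LmPK (0.1 nM) turned over PEP (0.5 mM) and ADP (0.1 mM) for 1 h at room temperature. Luciferase read-out of ATP.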
NS1 inh = inhibitors of influenza NS1 protein function. Potency, µM (doses to about 46.1 µM), for the others: top-dose activity, positive = more growth. 0.4% of 270,000 active; calls by dose curve; also: potency is read from the fitted curve at half-maximal effect; actives are rising curves; nearly all actives have a fitted effect of over 50% in size
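A cell-based growth assay was used: compounds that relieve NS1-induced slow growth of budding yeast raise OD600. Assay medium was yeast nitrogen base with ammonium sulphate and -URA supplement, pH 6.0, with 2% galactose.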
FBPA Giardia inh = Giardia lamblia aldolase inhibition; AID 2451; purified Giardia FBPA; 0.71% of 290,000 active; Potency, µM (top dose mostly 59.6 µM), for inactives: top-dose activity, negative = inhibition, actives largely listed as inhibitors; also: potency is read from the fitted curve at half-maximal effect; % is scaled to controls: 0 for no effect and ±100 for the full control effect; nearly all actives have a fitted effect of over 55% in size
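40 nM FBPA preincubated 10 min at RT with compound (up to 57.5 uM final), then substrate plus GAPDH/TPI/NAD/arsenate coupling and diaphorase/resazurin added. Fluorescence read after 20 min at RT, 525/598 nm.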
Shiga toxin inh = inhibitors of Shiga toxin in Vero cells; AID 2315; inhibition, % at 38.7 µM; Vero cells, Shiga toxin protein synthesis inhibition reporter; 9.2% of 290,000 active; in the data active = inhibition mostly above about 28%, no sharp cut-off; inactive = mostly below about 43%; also: 0% is about no effect
CHX counter = affects cycloheximide protein synthesis inhibition readout, counter-screen; 12% of 300,000 active; AID 2314; max response, %; cell reporter, cycloheximide protein synthesis inhibition counterscreen; in the data active = max response mostly above about 13%, no sharp cut-off; inactive = mostly below about 14%; also: read at 38.3 µM for the half of the compounds with a filed dose; 0% is about no effect
* hit, by the source's call; ? = inconclusive; . = not tested or not shown; + = active, no number; [ ] = another dose, or the depositor's remark. Unless noted, calls follow the shape of the dose curve; as a rule, active = well fitted curve in the direction sought with a large enough effect; inconclusive = small, poorly fitted or top-dose-only effect, or another doubt; inactive = no such curve, though single readings can be large; an effect the other way counts as inactive or inconclusive.

SMILES	LmPK inh	NS1 inh	FBPA Giardia inh	Shiga toxin inh	CHX counter
COc1cc2c(cc1NC(=O)C(C)Sc1cccc[n+]1[O-])oc1ccccc12 (configuration not stated)	-3.2%	-20.8%	-14.1%	79.0*	75.5*
Cc1cc2nc(-c3ccc[nH]c3=O)n(Cc3ccccc3F)c2cc1C	5.7%	0.8%	5.7%	43.3*	37.6*
COc1ccc(NC(=O)c2cccs2)cn1	-8.6%	-48.9%	-1.8%	61.5*	25.9*
CC(C)CN1C(=O)c2ccc(C(=O)Nc3ccccn3)cc2C1=O	0.6%	-1.6%	-1.5%	25.5	34.4*
c1cncc(-c2nnc(-c3cccs3)o2)c1	-13.5%	-8.9%	6.0%	58.0	20.0*
O=C(Nc1ccc2c(c1)OCCO2)c1cccc(S(=O)(=O)N2CCOCC2)c1	-2.7%	-12.8%	2.1%	68.2*	27.6
CC1CCN(C(=O)Nc2ccc3nsnc3c2)CC1	-3.6%	-2.6%	.	107.4*	19.6*
CNC(=S)N/N=C(\C)c1ccc(N2CCOCC2)cc1	-3.3%	-16.9%	?	85.0*	60.6*
O=C(O)CCc1nn2cc(-c3ccccc3)nc2[nH]c1=O	-25.4%	7.0%	?	2.2	-2.4
CCCn1cc(CN2CCCC(C(=O)c3ccc4c(c3)OCO4)C2)c(C)n1 (configuration not stated)	-0.4%	1.3%	-5.0%	13.0	-3.2
O=C1c2cccc3cccc(c23)C(=O)N1/N=C/c1ccc(O)cc1O	2.5%	11.1%	-2.0%	20.2	-2.8
COCCNC(=O)CSc1nc2ccc(N3CCOCC3)cc2c(=O)n1CCc1ccccc1	2.1%	-40.4%	?	+	14.4*
Cc1cccc(-c2nnc(NC(=O)c3ccc(N4C(=O)CCC4=O)cc3)s2)c1	1.8%	9.1%	3.5%	-12.6	-3.4
CCc1cc2cc(C)ccc2nc1SCC(=O)NC1CCCC1	-3.3%	-23.9%	-2.2%	-13.2	-1.1
COc1ccc(C)cc1NC(=O)CCCN1C(=O)C(c2ccccc2)Oc2cccnc21 (configuration not stated)	7.7%	-27.8%	.	-1.6	0.8
COc1cccc(CN2CC(C(=O)N3CCOCC3)CCC2=O)c1 (configuration not stated)	-1.2%	-11.9%	12.3%	65.9*	45.8*
Brc1ccc(-c2nnc(-c3ccco3)o2)cc1	-18.4%	-65.4%	3.8%	73.4*	47.0*
C/C(Cn1nc([N+](=O)[O-])cc1C)=N\NC(=O)COc1ccccc1[N+](=O)[O-]	0.2%	0.8%	5.5%	+	24.9*
COc1cccc(Nc2nc(CC(C)=O)ns2)c1	-2.8%	-3.4%	-3.3%	59.9*	18.7*
Clc1cccc2sc(N3CCN(c4ccccc4)CC3)nc12	0.3%	-41.8%	-1.6%	18.9	16.8
Cc1csc(=NC(=O)c2ccccc2)n1C	-25.5%	-10.1%	5.0%	82.8*	50.5*
c1ccc2c(c1)NCC1CCCN21 (configuration not stated)	1.9%	-2.7%	-29.9%	16.5	12.2
Cc1[nH]cnc1C(=O)N/N=C/c1ccc([N+](=O)[O-])s1	-3.9%	-3.7%	7.9%	55.1*	23.7*
CC(C)c1ccccc1NC(=O)CCCC(=O)O	0.6%	3.1%	0.9%	-1.8	-2.6
CCCCCCCCCCCCCCCCCCOC[C@@H](O)COP(=O)([O-])OCC[N+](C)(C)C	.	.	6.5%	.	.
SMILES	LmPK inh	NS1 inh	FBPA Giardia inh	Shiga toxin inh	CHX counter
CC(NC(=O)c1ccco1)C(=O)OCC(=O)c1ccc(Cl)s1 (configuration not stated)	8.5%	.	-3.3%	-8.6	-2.0
COc1ccc(S(=O)(=O)CCC(=O)N2CCN(c3ccc(C(C)=O)cc3)CC2)cc1	3.0%	-1.5%	.	56.3*	14.7*
Cc1nn(-c2ccccc2)c(NC(=O)NS(=O)(=O)c2ccc(Cl)cc2)c1C#N	.	.	11.3%	-3.6	-8.0
Cc1ccc(NC(=O)CSc2nccn2C)cc1F	-7.6%	-5.5%	.	-14.3	9.0
Cc1nn(-c2ccccc2)c(Cl)c1/C=N/Nc1nncc(=O)[nH]1	-4.4%	-1.9%	-10.5%	42.6	11.7*
CCN(/N=C/C=C/c1ccccc1)c1cc(=O)n(C)c(=O)[nH]1	-1.9%	2.6%	?	13.0	-0.5
Cc1nc2ccccc2c(=O)n1-c1ccc([N+](=O)[O-])cc1	1.5%	7.7%	4.7%	63.9*	41.6*
Cc1ccccc1NC(=O)c1ccc2c(c1)C(=O)N(CC(C)C)C2=O	9.4%	2.2%	7.7%	.	-2.7
Oc1ccc(/C=N/NC(=S)Nc2cccnc2)c(O)c1O	-5.7%	-0.7%	7.06µM*	-3.4	-3.0
CC1CCN(S(=O)(=O)c2cccc(C(=O)Nc3nncs3)c2)CC1	3.4%	14.2%	12.9%	-4.8	-2.0
CC(=O)NCc1ccc(C(=O)CCl)cc1	-1.2%	.	-6.4%	-8.9	0.9
COc1cccc(/C=N/Nc2nc(-c3cccnc3)nc3ccccc23)c1	-2.3%	5.3%	-8.6%	65.5*	17.8*
Clc1ccc(CSc2ncccn2)cc1	3.5%	-1.2%	2.4%	42.5*	31.7*
CCCOc1ccc(/C=C/C(=O)Nc2ccc([N+](=O)[O-])cc2)cc1	-0.7%	-35.8%	-0.5%	-14.8	-3.1
CCC(=O)CC(NC(=O)OC)c1ccc(F)cc1 (configuration not stated)	.	.	1.0%[12.9 µM]	.	.
Cc1occc1C(=O)Nc1sc2c(c1C(N)=O)CCCCC2	2.9%	-36.7%	-6.5%	61.6*	29.1*
COc1ccc(C(=O)N2CCC3(CCCN(Cc4ccccc4)C3)CC2)cc1	.	.	3.5%	.	.
O=C(Nc1nnc(C2=COCCO2)o1)c1cccc(F)c1	0.6%	-36.3%	.	28.3	11.4*
O=C(CCn1nnc2ccccc21)N1CCN(c2ccccc2)CC1	4.6%	-2.4%	-0.3%	78.1*	26.9
CCn1c(C)c(C(=O)NCCc2ccccc2)c2cc(OC)ccc21	-2.4%	-2.2%	-1.4%	18.5	18.5*
CCOC(=O)C(C(=O)N(C)Cc1ccccc1)C1CCCCC1 (configuration not stated)	-2.2%	-25.4%	5.6%	20.5	-1.1
CCCCn1c(SCC(=O)c2ccc(O)c(O)c2)nc2ccsc2c1=O	-0.3%	18.0%	?	-11.9	-3.9
OCC(O)/C=N/Nc1nc2ccccc2s1 (configuration not stated)	-2.7%	.	-2.7%	48.3*	6.5
COC(=O)N1CCN(c2ccc(OC)cc2)CC1	-2.0%	0.6%	-3.2%	-19.3	9.4*
Fc1cccc2sc(Nc3nc4c(F)cccc4s3)nc12	0.0%	15.7%	1.7%	37.8*	63.4*
CCOC(=O)C1(Cc2ccc(OC)cc2)CCN(C(=O)c2ccoc2C)CC1	1.9%	-4.1%	2.2%	20.6	11.2*
CN1CCN(C(=S)c2ccc(-c3cc(Cl)ccc3Cl)o2)CC1	-1.9%	-30.8%	0.4%	8.6	8.5
Cn1ccnc1SCC(=O)Nc1ccc2nc(SCC(=O)NC3CC3)sc2c1	0.2%	3.8%	-8.4%	113.4*	32.9*
CCOC(=O)c1c(C)[nH]c(C(=O)COC(=O)C2(C)CC2(Cl)Cl)c1C (configuration not stated)	3.6%	-8.4%	2.0%	48.8	52.6*
S=C(NCC1CCCO1)Nc1ccc(Cl)cc1Cl (configuration not stated)	-2.5%	8.5%	-0.4%	143.5*	46.2*
